# Test results reported in paper PMC8384837, “Expanding the binding specificity for RNA recognition by a PUF domain”.
# Numbering of substitutions follows the chain as printed.
# Tests used:
# Assay in all cases: yeast three-hybrid, YBZ-1, SC-Leu-His + 0.5 mM 3-AT, 4 days
# Conditions in all cases: tags: N-Gal4 AD-HA kept; label: inside an RPR1-promoter hybrid RNA with tandem MS2 sites; ssRNA
# [1] = molecular target: PUM1 PUF domain R5-FRT (Homo sapiens, UniProt Q14671 828-1176, C1007F;Q1011T)
# Summary of the method: (§1)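 Repeat regions from input (SC-Leu) and selection (SC-Leu-His + 0.5 mM 3-AT) plates were PCR-amplified and Illumina-sequenced after four days of growth. The cells were strain YBZ-1 with a LexA–MS2 coat fusion and a HIS3 reporter, co-expressing Pumilio-1 PUF domain libraries and matching RNA elements from a centromeric plasmid. The interaction score is the log change in variant frequency from input to selection, taken in log2 with a pseudocount of 1 for absent variants.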
# [2] = molecular target: PUM1 PUF domain R5-RAM (Homo sapiens, UniProt Q14671 828-1176, C1007R;R1008A;Q1011M)
# Summary of the method: as §1
# [3] = molecular target: PUM1 PUF domain R5-NRR (Homo sapiens, UniProt Q14671 828-1176, C1007N;Q1011R)
# Summary of the method: as §1
# [4] = molecular target: PUM1 PUF domain R4-TNG (Homo sapiens, UniProt Q14671 828-1176, N971T;H972N;Q975G)
# Summary of the method: as §1
# [5] = molecular target: PUM1 PUF domain R4-HRV (Homo sapiens, UniProt Q14671 828-1176, N971H;H972R;Q975V)
# Summary of the method: as §1
# [6] = molecular target: PUM1 PUF domain R4-PYT (Homo sapiens, UniProt Q14671 828-1176, N971P;H972Y;Q975T)
# Summary of the method: as §1
# [7] = molecular target: PUM1 PUF domain R2-VFV (Homo sapiens, UniProt Q14671 828-1176, N899V;Y900F;Q903V)
# Summary of the method: as §1
# [8] = molecular target: PUM1 PUF domain R3-GPK (Homo sapiens, UniProt Q14671 828-1176, C935G;R936P;Q939K)
# Summary of the method: as §1
# [9] = molecular target: PUM1 PUF domain R7-KTE (Homo sapiens, UniProt Q14671 828-1176, S1079K;N1080T)
# Summary of the method: as §1
# [10] = molecular target: PUM1 PUF domain R7-EYN (Homo sapiens, UniProt Q14671 828-1176, S1079E;N1080Y;E1083N)
# Summary of the method: as §1
# [11] = molecular target: PUM1 PUF domain R7-RGN (Homo sapiens, UniProt Q14671 828-1176, S1079R;N1080G;E1083N)
# Summary of the method: as §1
# [12] = molecular target: PUM1 PUF domain R8-MHP (Homo sapiens, UniProt Q14671 828-1176, N1122M;Y1123H;Q1126P)
# Summary of the method: as §1
# [13] = molecular target: PUM1 PUF domain R8-HFD (Homo sapiens, UniProt Q14671 828-1176, N1122H;Y1123F;Q1126D)
# Summary of the method: as §1
# [14] = molecular target: PUM1 PUF domain R8-CYP (Homo sapiens, UniProt Q14671 828-1176, N1122C;Q1126P)
# Summary of the method: as §1
# [15] = molecular target: PUM1 PUF domain R1-GHR (Homo sapiens, UniProt Q14671 828-1176, S863G;R864H;Q867R)
# Summary of the method: as §1
# [16] = molecular target: PUM1 PUF domain R1-KAR (Homo sapiens, UniProt Q14671 828-1176, S863K;R864A;Q867R)
# Summary of the method: as §1
# [17] = molecular target: PUM1 PUF domain R4-ACC (Homo sapiens, UniProt Q14671 828-1176, N971A;H972C;Q975C)
# Summary of the method: as §1
# [18] = molecular target: T1, PUM1 PUF domain R6-TFT (Homo sapiens, UniProt Q14671 828-1176, N1043T;Y1044F;Q1047T)
# T1 sequence: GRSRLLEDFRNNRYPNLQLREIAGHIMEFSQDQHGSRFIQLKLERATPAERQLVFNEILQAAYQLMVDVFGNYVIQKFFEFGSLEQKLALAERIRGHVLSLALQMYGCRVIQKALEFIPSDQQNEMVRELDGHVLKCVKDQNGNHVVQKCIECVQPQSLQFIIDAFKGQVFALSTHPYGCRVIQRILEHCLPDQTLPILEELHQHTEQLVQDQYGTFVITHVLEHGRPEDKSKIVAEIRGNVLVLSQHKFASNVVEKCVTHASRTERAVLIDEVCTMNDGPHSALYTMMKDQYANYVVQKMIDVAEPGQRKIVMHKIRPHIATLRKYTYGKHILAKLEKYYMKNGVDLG
# Summary of the method: as §1
# [19] = molecular target: PUM1 PUF domain R5-FFV (Homo sapiens, UniProt Q14671 828-1176, C1007F;R1008F;Q1011V)
# Summary of the method: as §1
# [20] = molecular target: T2, PUM1 PUF domain R6-SWD (Homo sapiens, UniProt Q14671 828-1176, N1043S;Y1044W;Q1047D)
# T2 sequence: T1 sequence with T216S, F217W, T220D
# Summary of the method: as §1
sequence,measurement,setting,value
GGCUAGAACUAGUGGAUCCCCCGGCGCCCGGCGGCUCGAGCCCGGGUAAGUGUCAAUAGUCUGCAUGCCGCCGGGCGCCAUGCCUGCAGGUCGACUCUAGAAAACAUG,binding signal,[1],2.21 log2 enrichment (interaction score)
same,binding signal,[2],2.69 log2 enrichment (interaction score)
same,binding signal,[3],6.16 log2 enrichment (interaction score)
GGCUAGAACUAGUGGAUCCCCCGGCGCCCGGCGGCUCGAGCCCGGGUAAGUGUACAUAGUCUGCAUGCCGCCGGGCGCCAUGCCUGCAGGUCGACUCUAGAAAACAUG,binding signal,[4],0.22 log2 enrichment (interaction score)
same,binding signal,[5],1.98 log2 enrichment (interaction score)
same,binding signal,[6],6.02 log2 enrichment (interaction score)
GGCUAGAACUAGUGGAUCCCCCGGCGCCCGGCGGCUCGAGCCCGGGUAAGUGUAAAAAGUCUGCAUGCCGCCGGGCGCCAUGCCUGCAGGUCGACUCUAGAAAACAUG,binding signal,[7],5.17 log2 enrichment (interaction score)
GGCUAGAACUAGUGGAUCCCCCGGCGCCCGGCGGCUCGAGCCCGGGUAAGUGUAAUUAGUCUGCAUGCCGCCGGGCGCCAUGCCUGCAGGUCGACUCUAGAAAACAUG,binding signal,[8],3.25 log2 enrichment (interaction score)
GGCUAGAACUAGUGGAUCCCCCGGCGCCCGGCGGCUCGAGCCCGGGUAAGUCUAAAUAGUCUGCAUGCCGCCGGGCGCCAUGCCUGCAGGUCGACUCUAGAAAACAUG,binding signal,[9],2.46 log2 enrichment (interaction score)
same,binding signal,[10],3.13 log2 enrichment (interaction score)
same,binding signal,[11],3.02 log2 enrichment (interaction score)
GGCUAGAACUAGUGGAUCCCCCGGCGCCCGGCGGCUCGAGCCCGGGUAAGUGUAUAUAGUCUGCAUGCCGCCGGGCGCCAUGCCUGCAGGUCGACUCUAGAAAACAUG,binding signal,[4],2.66 log2 enrichment (interaction score)
same,binding signal,[5],2.89 log2 enrichment (interaction score)
same,binding signal,[6],7.53 log2 enrichment (interaction score)
GGCUAGAACUAGUGGAUCCCCCGGCGCCCGGCGGCUCGAGCCCGGGUAAGUGUUAAUAGUCUGCAUGCCGCCGGGCGCCAUGCCUGCAGGUCGACUCUAGAAAACAUG,binding signal,[1],1.56 log2 enrichment (interaction score)
GGCUAGAACUAGUGGAUCCCCCGGCGCCCGGCGGCUCGAGCCCGGGUAAGCGUAAAUAGUCUGCAUGCCGCCGGGCGCCAUGCCUGCAGGUCGACUCUAGAAAACAUG,binding signal,[12],2.6 log2 enrichment (interaction score)
same,binding signal,[13],2.46 log2 enrichment (interaction score)
same,binding signal,[14],4.27 log2 enrichment (interaction score)
GGCUAGAACUAGUGGAUCCCCCGGCGCCCGGCGGCUCGAGCCCGGGUAAGUGUAAAUUGUCUGCAUGCCGCCGGGCGCCAUGCCUGCAGGUCGACUCUAGAAAACAUG,binding signal,[15],1.34 log2 enrichment (interaction score)
same,binding signal,[16],6.7 log2 enrichment (interaction score)
GGCUAGAACUAGUGGAUCCCCCGGCGCCCGGCGGCUCGAGCCCGGGUAAGUGUAAAUCGUCUGCAUGCCGCCGGGCGCCAUGCCUGCAGGUCGACUCUAGAAAACAUG,binding signal,[15],2.23 log2 enrichment (interaction score)
GGCUAGAACUAGUGGAUCCCCCGGCGCCCGGCGGCUCGAGCCCGGGUAAGUGUAAAUAGUCUGCAUGCCGCCGGGCGCCAUGCCUGCAGGUCGACUCUAGAAAACAUG,binding signal,[16],2.23 log2 enrichment (interaction score)
same,binding signal,[17],2.56 log2 enrichment (interaction score)
same,binding signal,[18],3.71 log2 enrichment (interaction score)
same,binding signal,[6],4.57 log2 enrichment (interaction score)
same,binding signal,[19],2.23 log2 enrichment (interaction score)
GGCUAGAACUAGUGGAUCCCCCGGCGCCCGGCGGCUCGAGCCCGGGUAAGUGGAAAUAGUCUGCAUGCCGCCGGGCGCCAUGCCUGCAGGUCGACUCUAGAAAACAUG,binding signal,[20],5.64 log2 enrichment (interaction score)
